Rows were chosen to be rich in hits. Some 11% of all compounds tested hit in one or more screens of this group.
HP1b binding inh = HTS for Inhibitors of HP1-beta Chromodomain Interactions with Methylated Histone Tails; AlphaScreen HP1-beta / biotin-H3K9me3 peptide binding; actives 0.56% (n = 390,000); Potency, µM (series often up to 114 µM), hits mostly inhibitors; note: nearly all actives have a fitted effect of over 70% in size
Target sequence (P83916 whole entry, looked up): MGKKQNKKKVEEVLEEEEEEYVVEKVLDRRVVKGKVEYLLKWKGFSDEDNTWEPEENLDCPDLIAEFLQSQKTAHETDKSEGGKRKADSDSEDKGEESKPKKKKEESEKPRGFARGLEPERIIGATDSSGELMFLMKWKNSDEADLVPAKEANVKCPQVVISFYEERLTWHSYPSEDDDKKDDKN
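HP1-beta protein (50 nM final) preincubated 30 min at room temperature with biotinylated H3(1-18)K9me3 peptide (50 nM) in PBS pH 7.4, 0.01% Tween-20, then compound added for 30 min. AlphaScreen streptavidin donor/nickel chelate acceptor beads (10 ug/mL final), 30 min dark, luminescence read.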
L3MBTL1 inh = qHTS Assay for the Inhibitors of L3MBTL1; Lethal(3)malignant brain tumor-like protein 1 (Homo sapiens), Q9Y468; AlphaScreen L3MBTL1–H3K9me1 peptide binding; Potency, µM (series often up to 57.1 µM), actives largely listed as inhibitors; actives 0.66% (n = 230,000); AID 485360, 2010; note: nearly all actives have a fitted effect of over 60% in size
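AlphaScreen assay: L3MBTL1 (50 nM final) was preincubated 30 min at room temperature with biotinylated H3(1-15)K9me1 peptide (75 nM final), then 30 min with library compounds; streptavidin donor and nickel chelate acceptor beads (10 ug/mL final) added, 30 min dark.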
BAZ2B block = qHTS Assay for Inhibitors of BAZ2B. Bromodomain adjacent to zinc finger domain protein 2B (Homo sapiens), Q9UIF8. Potency, µM (series often up to 114 µM), most hits filed as inhibitors. AID 504333, 2011. actives 4.4% (n = 360,000). AlphaScreen BAZ2B-H3K14Ac peptide displacement; note: nearly all actives have a fitted effect of over 60% in size
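Complex of BAZ2B and biotin-H3K14Ac (50 nM apiece) forms over 30 min at RT, then faces library compounds up to 110 uM for another 30 min; AlphaScreen beads added, 20 min dark incubation, luminescence read.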
JMJD2A Tudor = qHTS Assay for Inhibitors of JMJD2A-Tudor Domain; AlphaScreen JMJD2A-Tudor / H3K4me3 peptide binding; Potency, µM (top dose mostly 114 µM), most hits filed as inhibitors; actives 4.4% (n = 390,000); AID 504339, 2011; note: nearly all actives have a fitted effect of over 50% in size
G9a block = qHTS Assay for Inhibitors of Histone Lysine Methyltransferase G9a; Histone-lysine N-methyltransferase EHMT2 (Homo sapiens), Q96KQ7; G9a H3K9 monomethylation, AlphaScreen, 2 h; Potency, µM (titrated, usually from 102 µM), actives largely listed as inhibitors; actives 8.8% (n = 350,000); AID 504332, 2011; note: nearly all actives have a fitted effect of over 75% in size
Target sequence (Q96KQ7 913-1193 limits assumed): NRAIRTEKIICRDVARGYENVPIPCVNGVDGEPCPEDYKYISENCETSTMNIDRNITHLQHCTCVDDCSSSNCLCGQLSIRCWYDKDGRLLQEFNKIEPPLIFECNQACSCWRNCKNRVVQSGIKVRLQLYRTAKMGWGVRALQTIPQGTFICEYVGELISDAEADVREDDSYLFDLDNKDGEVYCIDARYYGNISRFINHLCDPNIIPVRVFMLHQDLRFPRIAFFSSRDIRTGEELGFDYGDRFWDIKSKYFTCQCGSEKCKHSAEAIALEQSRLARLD
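AlphaScreen detection with an anti-monomethyl H3K9 antibody quantified product after a 2 h room-temperature reaction containing 500 nM biotinylated H3K9 peptide, 20 µM SAM and 20 nM enzyme, which had been preincubated 15 min with compound.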
Large screens that a line does not name were inactive. Calls come from the whole dose curve; as a rule, active = well fitted inhibition curve with a large enough effect; inconclusive = small, poorly fitted or top-dose-only effect; inactive = no such curve, though single readings can be large or run the other way.

O=C(NCCCc1ccccc1)c1cccc(NC(=O)C2CC2)c1	none (no result: L3MBTL1 inh, BAZ2B block, G9a block)
COc1cccc(N2CC(C(=O)Nc3nnc(SCC(=O)NC4CCCC4)s3)CC2=O)c1 (stereo not given)	G9a block 32µM (no result: L3MBTL1 inh)
COC(=O)C1CCN(C(c2ccc(OC)c(OC)c2)c2sc3nc(C)nn3c2O)CC1 (stereo not given)	G9a block inconclusive
COc1ccc(C(=O)Nc2cccc(/C=C(\CCC(=O)O)c3nc4ccccc4s3)c2)cc1	HP1b binding inh 32µM, BAZ2B block 79µM (no result: L3MBTL1 inh)
Cc1ccc(S(=O)(=O)N2CCCCC2)cc1NC(=O)c1cc2ccccc2o1	none
CCOc1ccc(N2CC(C(=O)NCCN3C(=O)S/C(=C/c4cccnc4)C3=O)CC2=O)cc1 (stereo not given)	G9a block 14µM
COc1cc(C2c3c(-c4ccccc4O)n[nH]c3C(=O)N2Cc2ccco2)cc(OC)c1OC (stereo not given)	none (no result: L3MBTL1 inh, G9a block)
CC(C)CCOc1ccc(C(=O)NCC(c2ccco2)N(C)C)cc1 (stereo not given)	G9a block 50.1µM (no result: L3MBTL1 inh)
O=C(O)CSc1c2c(nc3cc(C(=O)Nc4ccc(F)c(Cl)c4)ccc13)CCC2	BAZ2B block 79µM, JMJD2A Tudor inconclusive (no result: L3MBTL1 inh)
Nc1c(Cl)cc(N=Nc2ccccc2)cc1Cl	HP1b binding inh inconclusive, JMJD2A Tudor 14µM (no result: L3MBTL1 inh, BAZ2B block, G9a block)
Fc1ccc(-c2[nH]ncc2CN2CCN(c3ccc(F)cc3)CC2)cc1	G9a block inconclusive
O=c1c2c(-c3ccccc3)csc2ncn1/N=C/c1ccc(O)c([N+](=O)[O-])c1	G9a block inconclusive (no result: L3MBTL1 inh)
CCN1CCN(c2ccc(S(=O)(=O)N3CCCCC3)cc2NC(=O)c2cccc(Cl)c2)CC1	BAZ2B block inconclusive, JMJD2A Tudor inconclusive, G9a block 32µM
COc1ccc(C(=O)NCCS(=O)(=O)NCc2ccco2)cc1	L3MBTL1 inh inconclusive, G9a block inconclusive
Cc1ccccc1C(=O)Nc1cccc(-c2nc3cccnc3s2)c1	BAZ2B block inconclusive, JMJD2A Tudor 100µM (no result: L3MBTL1 inh)
COc1ccc(-c2cc(C(F)F)n3ncc(C(=O)N4CCc5ccccc54)c3n2)cc1	HP1b binding inh inconclusive, BAZ2B block inconclusive, JMJD2A Tudor 20µM (no result: G9a block)
CCS(=O)(=O)N1CCc2cc(C(=O)Nc3cc(C(F)(F)F)ccc3Cl)ccc21	none (no result: L3MBTL1 inh)
Cc1cc(CNC(=O)CC2C(=O)NCCN2Cc2ccccc2C(F)(F)F)on1 (stereo not given)	G9a block 50µM
COc1ccc(OCc2nnc(SCC(=O)N(C)Cc3ccccc3)n2N)cc1	HP1b binding inh inconclusive, JMJD2A Tudor inconclusive, G9a block 7.1µM (no result: BAZ2B block)
O=C(c1ccc2nc(-c3ccco3)c(-c3ccco3)nc2c1)N1CCN(c2ncccn2)CC1	BAZ2B block inconclusive, JMJD2A Tudor 89µM, G9a block 35µM
c1ccc2c(CN3CCCCC3)csc2c1	none
CCOC(=O)C1CCN(Cc2cn[nH]c2-c2ccccc2)CC1	HP1b binding inh inconclusive, BAZ2B block inconclusive, JMJD2A Tudor 3.2µM, G9a block 7.9µM
CCN(CC)CCCNC(=O)CSc1nc(-c2ccc(OC)cc2)cc(C(F)(F)F)n1	none (no result: L3MBTL1 inh)
CN(CCCS(=O)(=O)[O-])c1ccc(/C=C/c2ccc3ccccc3[n+]2C)cc1	BAZ2B block inconclusive, JMJD2A Tudor inconclusive, G9a block 32µM (no result: L3MBTL1 inh)
O=C(O)c1cc(F)c(S(=O)(=O)N2CCN(S(=O)(=O)c3ccc4c(c3)OCCO4)CC2)cc1F	none (no result: HP1b binding inh, L3MBTL1 inh, BAZ2B block, G9a block)
Cc1nc(NC(=O)c2ccc(Cl)cc2)nc2cc3c(cc12)OCO3	none
Cc1ccccc1NC(=O)C1C2CCCCC21 (stereo not given)	none
O=C(CSc1nc(Cc2ccccc2)nc2ccccc12)c1ccc2c(c1)OCCO2	G9a block inconclusive
O=C(O)CN1C(=O)SC(Nc2ccc(C(=O)O)cc2)C1=O (stereo not given)	BAZ2B block inconclusive, G9a block inconclusive (no result: L3MBTL1 inh)
CC(=O)N/C(=C\c1ccc(F)cc1)C(=O)NC(C(=O)O)C(C)C (stereo not given)	G9a block 56µM
O=C(NCC1CCCO1)C1CCCN1C(=O)NC1CCCCC1 (stereo not given)	none
CC1CCCC(C)N1C(=O)COC(=O)CSc1ccc([N+](=O)[O-])cc1 (stereo not given)	G9a block inconclusive
CCN(CC)CCNC(=S)Nc1ccc2nc(N3CCN(C)CC3)cc(C)c2c1	G9a block 44.7µM (no result: L3MBTL1 inh)
Cc1[nH]c2ccc(-c3nnc(SCC(=O)c4ccc(F)cc4)o3)cc2c1C	G9a block inconclusive
COc1ccc(Nc2c3c(nc4ccc(NC(=O)/C=C/c5cccc(OC)c5OC)cc24)CCCC3)cc1OC	HP1b binding inh inconclusive, BAZ2B block 10µM, JMJD2A Tudor 14µM, G9a block 11µM (no result: L3MBTL1 inh)
Cc1ccc(S(=O)(=O)CCc2nnc(N)s2)cc1C	none
CCS(=O)(=O)c1ncc(Cl)c(C(=O)Nc2ccc(S(=O)(=O)N(C)c3ccccc3)cc2)n1	BAZ2B block inconclusive, G9a block 40µM (no result: L3MBTL1 inh)
CCOC(=O)C(=O)NCc1ccc(/C=C2/N=C(C)C(C(=O)OCC)=C2O)o1	L3MBTL1 inh inconclusive (no result: G9a block)
Cc1ccc(-n2nc(C(=O)N(C)c3ccccc3Cl)c3c4ccccc4n(C)c3c2=O)cc1	none (no result: L3MBTL1 inh, BAZ2B block)
COc1ccc(Cl)cc1NC(=O)CCCS(=O)(=O)c1nc(-c2ccc(OC)c(OC)c2)cc(C(F)(F)F)n1	none (no result: L3MBTL1 inh)
CC(=O)Nc1cc(C(=O)O)ccc1S(=O)(=O)c1ccc(C)cc1	G9a block 50µM
CCCCn1nc(C(=O)N2CCN(S(=O)(=O)c3ccccc3)CC2)c2ccccc2c1=O	none
CCc1cc2c(cc3c(=O)n(CC(=O)NC(C)C)nc(CC)n32)s1	none (no result: L3MBTL1 inh)
COc1cc(NS(=O)(=O)c2ccc3c(c2)CCCN3C(C)=O)cc(OC)c1OC	none (no result: L3MBTL1 inh)
CCOC(=O)c1cnc(-n2nc(C)cc2C)[nH]c1=O	BAZ2B block 40µM
O=C(CN1C(=O)/C(=C/c2ccccc2)SC1=S)NNC(=O)c1ccccc1O	L3MBTL1 inh inconclusive, BAZ2B block 79.4µM
COc1ccc(NC(=O)Cn2c(=O)n(CCCC(=O)NCCc3ccc(C)cc3)c(=O)c3ccccc32)cc1Cl	none (no result: L3MBTL1 inh)
CSc1nc(=NC(C)=O)ss1	HP1b binding inh inconclusive, BAZ2B block inconclusive, JMJD2A Tudor 32µM, G9a block inconclusive
COC(=O)Cn1c(C(=O)N2CCCC2)cc2c1C[C@H]1CN(C(=O)c3ccccc3)[C@@](Cc3ccc(F)cc3)(C(=O)OC)[C@@H]21	none

Screening results as filed in PubChem BioAssay.
